Eya2 phos inh: qHTS Assay for Inhibitors of the Phosphatase Activity of Eya2. Protein phosphatase EYA2 (Homo sapiens), O00167. recombinant Eya2, OMFP fluorescence dephosphorylation (OMFP is methylfluorescein phosphate). Potency, µM (highest dose often 76.9 µM), for the others: at the highest dose activity, negative = inhibition, usual class: inhibitors. actives 0.006% (n = 330,000); further: potency means the concentration at half of the fitted maximal effect; on the % scale 0 is the no-effect control and ±100 the full control effect
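Eya2 (0.2 uM) preincubated 10 min at ambient with compound, then OMFP substrate added at 50 uM; 10 min reaction in 50 mM HEPES pH 7.5, 50 mM NaCl, 5 uM MgCl2, 0.05% BSA, 1 mM DTT. Fluorescence read at Ex 485/Em 525 nm.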
D1 agonist: Allosteric Agonists of the Human D1 Dopamine Receptor: qHTS; HEK293 T-REx D1 cells, calcium flux, agonist mode; activation, % at 2 µM; actives 1% (n = 360,000); D(1A) dopamine receptor (Homo sapiens), P21728; AID 504660, 2011; in the data active means activation above about 30%; further: 0% is about no effect
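Tetracycline-induced HEK293 TREx D1 cells, force-coupled to calcium signalling, were dye-loaded with a no-wash calcium kit. Compound was pin-added after a 10 s baseline. Fluorescence was read kinetically at 1 cycle/s for 180 s, with calcium rises flagged as agonism.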
GALK inhibitor: qHTS Assay for Inhibitors of Human Galactokinase (GALK) | P51570 | Purified GALK, Kinase-Glo residual ATP luminescence | Potency, µM (series often up to 57.5 µM), without a hit: top-dose activity change, negative = inhibition, hits mostly inhibitors | actives 0.007% (n = 270,000) | AID 1868, 2009; further: potency means the concentration at half of the fitted maximal effect; on the % scale 0 is the no-effect control and ±100 the full control effect
Target sequence (P51570 whole entry, looked up): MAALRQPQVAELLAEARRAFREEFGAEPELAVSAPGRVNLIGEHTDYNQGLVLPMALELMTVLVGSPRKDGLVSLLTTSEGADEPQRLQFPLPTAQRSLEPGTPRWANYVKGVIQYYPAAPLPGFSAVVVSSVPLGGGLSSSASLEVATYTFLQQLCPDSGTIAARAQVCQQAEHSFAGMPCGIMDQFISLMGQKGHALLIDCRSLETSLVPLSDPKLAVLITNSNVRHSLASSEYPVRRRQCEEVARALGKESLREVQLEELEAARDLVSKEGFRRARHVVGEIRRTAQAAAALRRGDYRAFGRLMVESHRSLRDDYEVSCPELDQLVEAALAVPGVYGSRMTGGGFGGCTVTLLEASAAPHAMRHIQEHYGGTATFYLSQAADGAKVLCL
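Kinase-Glo Plus luminescence measured ATP left after a 1 h room-temperature reaction. The reaction used 5 nM GALK, 100 uM galactose and 35 uM ATP at pH 8.0 (20 mM HEPES, 5 mM MgCl2, 60 mM NaCl, 1 mM DTT, 0.01% BSA).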
D1 potentiator: Potentiators of Human D1 Dopamine Receptor: qHTS; D(1A) dopamine receptor (Homo sapiens), P21728; HEK293 TREx D1 cells, calcium flux, dopamine EC20 potentiation; actives 0.036% (n = 360,000); potentiation, % at 10 µM; in the data active means potentiation above about 30%; further: 0% is about no effect
D1 antagonist: Antagonist of Human D 1 Dopamine Receptor: qHTS. D(1A) dopamine receptor (Homo sapiens), P21728. HEK293 TREx D1 cells, calcium flux, dopamine EC80; stronger effect = lower value. activity change, negative = inhibition, % at 10 µM. actives 3.2% (n = 360,000). AID 504652, 2011; in the data active means activity change below about -30%; further: on the % scale 0 is the no-effect control and ±100 the full control effect
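Inducible Hek293 Trex D1 cells (tetracycline, overnight, 30 C). Calcium dye 30–90 min RT. Antagonist mode: EC80 dopamine added after 180 s compound read.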
USP2a block: qHTS Assay for Inhibitors of Ubiquitin-specific Protease USP2a Using CHOP2 as the Reporter; Ubiquitin carboxyl-terminal hydrolase 2 (Homo sapiens), O75604; USP2 core, Ub-CHOP2 coupled fluorogenic reporter, 485/531; Potency, µM (doses to about 38.3 µM), for inactives: top-dose activity change, negative = inhibition, actives largely listed as inhibitors; actives 0.01% (n = 330,000);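 further: potency means the concentration at half of the fitted maximal effect; plate controls were DMSO wells for no effect and full inhibition by NEM control for full effect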
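Deubiquitinase activity read as fluorescence (485/531 nm) after Ub-CHOP2 cleavage activates the enterokinase reporter on its substrate; USP2 core 10nM, Ub-CHOP2 and substrate 25nM each, 30min compound preincubation then 60min RT; data normalized to NEM, curves fitted.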
Active calls of the source: *; nt = no result shown. The list is not random: actives were taken first. Their share in the collection is about 3.9%. Unless noted, the call rests on the fitted dose curve; in most records, active means well fitted inhibition curve with a large enough effect; inconclusive means small, poorly fitted or top-dose-only effect, or effect the other way; inactive means flat fitted curve, though single readings scatter.

SMILES	Eya2 phos inh	D1 agonist	GALK inhibitor	D1 potentiator	D1 antagonist	USP2a block
CC(C)c1ccc(NC(=O)c2cnc3sc(N4CCOCC4)nn3c2=O)cc1	nt	-1.4	nt	-3.0	-6.4	nt
C=Cc1ccc(Cn2c(C(=O)O)c(CNCc3ccc(F)cc3)c3ccc(C)cc32)cc1	nt	1.9	nt	6.5	11.7	nt
O=C(CSc1nc2c([nH]c3ccccc32)c(=O)n1-c1ccccc1F)Nc1ccccc1C(F)(F)F	nt	1.2	nt	-4.0	-7.4	nt
O=C(Nc1nnc(S(=O)(=O)N2CCCc3ccccc32)s1)c1ccccc1Cl	nt	0.3	nt	2.4	5.5	nt
COc1cc(OC)c2ccc(=O)oc2c1C(CCN1CCN(c2ccccc2)CC1)c1ccc(N(C)C)cc1 (configuration not stated)	-13.1%	-0.2	0.1%	-12.8	-73.6*	-4.8%
Cc1ccn2c(CNCCn3nc(C)cc3C)c(C(=O)N3CCCCCC3)nc2c1	7.3%	1.3	5.1%	-6.7	-8.3	-0.6%
CCOC(=O)c1sc(NC(=O)c2cccs2)cc1C	-10.6%	-0.5	-3.0%	-3.8	-14.9	-0.6%
CCOC(=O)c1cccc(NC(=O)CCS(=O)(=O)c2ccc3c(c2)CCN3C(=O)CC)c1	nt	-0.7	nt	1.8	10.6	nt
CN1CCN(C2=Cc3ccccc3Sc3cc(F)ccc32)CC1	-2.9%	8.1	-2.1%	-9.4	-62.2*	-1.2%
Cc1ccc(-c2nc(N)s[n+]2-c2ccccc2)cc1	0.5%	1.2	-0.5%	3.1	-37.0*	3.6%
O=C(C[n+]1cc(-c2ccc(F)cc2)n2c1CCC2)Nc1nc(-c2ccc(F)cc2)cs1	-0.6%	0.0	0.5%	-3.2	-30.6*	0.5%
Clc1ccccc1C(c1ccccc1)(c1ccccc1)n1ccnc1	-1.2%	6.3	-1.5%	4.8	-34.3*	1.5%
O=C(CCCCCN1CCN(c2ccccc2-c2ccccc2)CC1)NC1CCCc2ccccc21 (configuration not stated)	-18.2%	nt	nt	nt	nt	nt
CCN(CC)S(=O)(=O)c1cccc(-c2nnc(SCCOc3ccccc3)o2)c1	5.3%	16.6	2.7%	-6.3	-18.5	4.4%
COc1cc(OC)c(NC(=O)C2CCCN(c3ncnc4c3nc3n4CCCCC3)C2)cc1Cl (configuration not stated)	nt	0.3	nt	1.2	-23.1	nt
O=C(CCC1CCCN(C(=O)c2cc(C3CC3)[nH]n2)C1)N1CCN(c2ccccn2)CC1 (configuration not stated)	0.0%	2.9	-3.5%	0.1	-31.6*	2.6%
CCOC(=O)c1ccccc1NC(=O)NCc1cccn1Cc1ccc(F)cc1	nt	2.6	nt	-1.2	5.7	nt
CCCS(=O)(=O)N1CCCC(C(=O)Oc2ccccc2Cl)C1 (configuration not stated)	-29.2%	-0.3	5.3%	-8.5	29.1	-1.2%
COc1ccc(CN(C(=O)Cn2nnc(-c3ccc(C)o3)n2)C(C(=O)NCC2CCCO2)c2ccco2)cc1 (configuration not stated)	-10.2%	-0.2	7.6%	-5.8	-41.6*	0.6%
C[C@@H](C(=O)Nc1nc2ccc(F)cc2s1)N1C(=O)C2CC=CCC2C1=O (some centres not stated)	2.5%	0.5	0.0%	0.5	-45.0*	-3.8%
CCOc1ccc(Cl)cc1CNCCCSc1nnnn1C	nt	9.0	nt	-1.6	2.7	nt
Cc1ccc(C(CNC(=O)Nc2ccc(Cl)cc2)N2CCN(C)CC2)cc1 (configuration not stated)	-2.5%	5.8	2.5%	-14.4	-44.0*	-2.2%
O=C1COc2ccc(S(=O)(=O)Nc3ccc4c(c3)OCO4)cc2N1	-15.1%	5.8	9.5%	1.2	-31.7*	-0.3%
Cc1ccc(COC(=O)c2[nH]c3c(c2C)C(=O)CC(c2ccc(Cl)cc2)C3)cc1 (configuration not stated)	nt	1.9	nt	5.2	5.6	nt
Nc1c(-c2ccc(Cl)cc2)nnn1-c1ccccc1	13.2%	-0.7	-0.4%	-7.3	-50.4*	0.1%

Screening results deposited in PubChem BioAssay by National Center for Advancing Translational Sciences (NCATS).
